# Values joined by “and” are separate entries in the source; they are usually repeats but may differ in a detail not shown here. Equal values may be shown once. Results filed as inconclusive are left out. Where a call stands in place of a potency, no number is given. Active and inactive are the calls of the source. Calls come from the whole dose curve; as a rule, active = well fitted cell-killing curve with a large enough effect; inconclusive = small, poorly fitted or top-dose-only effect; inactive = flat fitted curve, though single readings scatter.
# Test: qHTS of pediatric cancer cell lines to identify multiple opportunities for drug repurposing: Primary screen for DAOY cells (AID 1347090); note: nearly all actives have a fitted effect of over 55% in size
# Settings: DAOY medulloblastoma viability, CellTiter-Glo luminescence, 48 h; series mostly up to 46 µM
# From the text: Drug repurposing or repositioning has been offered as a strategy for drug development in oncology programs. This approach has special potential for childhood cancers and other rare or orphan diseases, where the expected return on new drug development has been a disincentive to pharmaceuticals.
# In this project we exploit the poly-pharmacology of drugs to discover new indications via phenotypic screening of a panel of 19 well-characterized cell lines derived from solid tumors seen in children and adolescents. The goal is to identify approved drugs with previously unrecognized anticancer properties that has the potential to reveal new mechanisms and biological processes involved in carcinogenesis or drug resistance. We employed a titration-based paradigm (quantitative high-throughput screening or qHTS), where all compounds were tested at multiple concentrations for their effect on cell viability. Concentration-response curves (CRCs) were derived directly from the primary screen, and both potency and efficacy values were used to identify compounds with robust bioactivity profiles. We screened the NIH Chemical Genomics Center (NCGC) Pharmaceutical Collection (NPC) and Mechanism Interrogation Plate (MIPE) small molecule collections of approved and investigational compounds against these cell lines; and measured metabolically active cells after 48 hours of compound treatment as a proxy for cell viability.
# Assay Submitter: Nathalia J. Martinez, National Center for Advancing Translational Sciences, National Institutes of Health, Rockville, MD, USA; email: natalia.martinez@nih.gov
# [1] Shen, M et al. Quantitative high-throughput phenotypic screening of pediatric cancer cell lines identifies multiple opportunities for drug repurposing. Oncotarget 2017 Dec 19;9(4):4758-4772. PMID 29435139.
# The cells were obtained from University of North Carolina (UNC), Pediatric Preclinical Testing Program (PPT), and Coriell Institute (CI).
# qHTS cell viability assay:
# Cells were assayed in growth media at a density of 500-1,000 cells/well. Five microliters of cells were dispensed into 1,536-well, white, solid-bottom, TC-treated plates (Greiner Bio One) using a multidrop dispenser and incubated at 37 degrees C, 5% CO2, under a humidified atmosphere for 5 hours. Twenty-three nanoliters of compounds and controls (neutral control DMSO or positive control bortezomib at final concentration of 2.3 µM) were subsequently transferred by Kalypsys pintool. For primary screens, the MIPE collection was tested at 11-point dilutions (final concentrations range from 0.78 nM to 46 µM) and the NPC collection at 8-point dilutions (final concentrations range from 0.59 nM to 46 µM). Compounds tested in follow-up screens were assayed at 11-point dilutions. Cells were incubated for 48 hours, followed by addition of 3 uL of CellTiter-Glo (Promega). After a 15 min incubation at room temperature, samples were analyzed for luminescence intensity using a ViewLux High-throughput CCD imager equipped with clear filters.
# Potency is the fitted concentration of half-maximal effect.
row,SMILES,Potency
1,C=CC[C@]1(O)CC[C@H]2[C@@H]3CCC4=CC(=O)CCC4=C3C=C[C@@]21C,inactive
2,CN1C(=O)CN=C(c2ccccc2)c2cc([N+](=O)[O-])ccc21,inactive
3,CC#C[C@]1(O)CC[C@H]2[C@@H]3C[C@H](C)C4=CC(=O)CC[C@]4(C)[C@H]3CC[C@@]21C,inactive
4,COc1ccc(C(=O)N2CCCC2=O)cc1,inactive
5,Cc1cccc(Cc2cnc[nH]2)c1C,inactive
6,COc1cc(C[C@@H](C)N)c(OC)cc1C,inactive
7,O=C(O)CCCCCCNC1c2ccccc2CCc2ccccc21,inactive
8,CCC1(c2cccc(O)c2)CCCCN(C)C1 (stereo not given),inactive
9,OC(O)C(Cl)(Cl)Cl,inactive
10,C[C@@H]1O[C@@H](O[C@@H]2C=C3CC[C@@H]4[C@H](CC[C@]5(C)[C@@H](c6ccc(=O)oc6)CC[C@]45O)[C@@]3(C)CC2)[C@H](O)[C@H](O)[C@H]1O,2.1 nM (active)
11,CCO[C@H]1O[C@@H]2OC3(C)CC[C@H]4[C@H](C)CC[C@@H]([C@H]1C)[C@@]24OO3,inactive
12,CCC(=O)C(CCN(C)C)(c1ccccc1)c1ccccc1,inactive
13,Cc1c(Cl)c(=O)oc2cc(OP(=O)(OCCCl)OCCCl)ccc12,inactive
14,COP(=O)(OC)C(O)C(Cl)(Cl)Cl (stereo not given),inactive
15,C=CCN1CC[C@]23CCCC[C@H]2[C@H]1Cc1ccc(O)cc13,inactive
16,CC[C@H]1C[C@@H]2C[C@H]3c4[nH]c5ccc(OC)cc5c4CCN(C2)[C@@H]13,37800 nM (active)
17,OC(c1ccccc1)(c1ccccc1)C1CCNCC1,inactive
18,CN(C)CCc1c[nH]c2cccc(O)c12,inactive
19,CCC1(CC)C(=O)NC(=O)NC1=O,inactive
20,CCCN(CCC)CCc1c[nH]c2ccccc12,inactive

row,SMILES,Potency
1,CN(C)CCc1c[nH]c2ccccc12,inactive
2,C[C@H](N)[C@H](O)c1ccc(O)c(O)c1,inactive
3,CC(C)C(Br)C(=O)NC(N)=O (stereo not given),inactive
4,O=C(O)Cc1ccccc1,inactive
5,NC1(c2ccccc2)CCCCC1,inactive
6,CNC(=O)NC(O)C(Cl)(Cl)Cl (stereo not given),inactive
7,COCC(=O)N(c1c(C)cccc1C)C(C)C(=O)OC (stereo not given),inactive
8,C[C@]12CC[C@H]3[C@@H](CC=C4C[C@@H](O)CC[C@@]43C)[C@@H]1CC[C@@H]2O,inactive
9,CCOC(C(=O)OCCN(C)C)(c1ccccc1)c1ccccc1,inactive
10,CCOC(=O)NC(C)(C)Cc1ccc(Cl)cc1,inactive
11,O=C(O)c1nn(Cc2ccc(Cl)cc2Cl)c2ccccc12,inactive
12,CCCOC(=O)Cc1ccc(OCC(=O)N(CC)CC)c(OC)c1,inactive
13,C[C@@H]1C[C@@H]([C@H](O)CC2CC(=O)NC(=O)C2)C(=O)[C@@H](C)C1,1.06 µM (active) and 1.18 µM (active)
14,Oc1ccc2[nH]cc(CCCCN3CC=C(c4ccccc4)CC3)c2c1,inactive
15,COP(=S)(OC)Oc1ccc(Sc2ccc(OP(=S)(OC)OC)cc2)cc1,inactive
16,C[C@]12CC[C@H]3[C@@H](CCC4=CC(=O)CC[C@@H]43)[C@@H]1CC[C@@H]2O,inactive
17,C[C@]12CC[C@H]3[C@@H](CCC4=CC(=O)CC[C@@]43C)[C@@H]1CC[C@@H]2C(=O)O,inactive
18,C1CN2CCC1CC2,inactive
19,CC(C(O)c1ccccc1)N(C)C/C=C/c1ccccc1 (stereo not given),inactive
20,COC(=O)C1=CCCN(C)C1,inactive

# Source: PubChem BioAssay (NCATS)
